# Measured values taken from PubChem BioAssay (Tox21).
# Inconclusive results are not listed. Activity calls are given as the source filed them. Calls come from the whole dose curve; as a rule, active = well fitted cell-killing curve with a large enough effect in the repeat runs; inconclusive = weak or mixed curves, or effect the other way; inactive = flat fitted curve, though single readings scatter.
# Test: Human pregnane X receptor (PXR) small molecule agonists, qHTS cell viability counter screen (AID 1346977); note: nearly all actives have a fitted effect of over 50% in size
# Conditions: PXR-Luc HepG2 viability, CellTiter-Fluor, 24 h; series mostly up to 92.4 µM; activity change, negative = cytotoxicity: at the top concentration
# Excerpt: U.S. Tox21 Program National Center for Advancing Translational Sciences [NCATS] NIH Chemical Genomics Center [NCGC] U.S. Environmental Protection Agency [EPA] National Institutes of Environmental Health Sciences [NIEHS] National Toxicology Program [NTP] U.S. Food and Drug Administration [FDA] Tox21 Assay Overview: The human pregnane X receptor (hPXR) regulates the expression of several drug metabolizing enzymes and induction of these proteins is a major mechanism for developing drug resistance in cancer. One such key enzyme catalyzing the drug metabolism is cytochrome P450 3A4 (CYP3A4). Changes in CYP3A4 expression affect drug metabolism, thereby reducing the therapeutic efficacy and altering toxicological response to a drug and which finally causes adverse drug interaction. To screen Tox21 libraries for compounds that activate hPXR-mediated CYP3A4 gene expression, PXR-Luc HepG2 cells were used. Also cytotoxicity of the compounds was tested in parallel by measuring the cell viability using CellTiter-Fluor assay system in the same wells.
# Tox21 Assay Protocol Summary: PXR-Luc HepG2 cells were dispensed at 2,000 per well in 5uL of assay medium containing 5% charcoal-stripped FBS into white solid bottom 1536-well plates (Corning Life Sciences, Corning, NY) using a Multidrop Combi (Thermo Scientific, Waltham, MA) dispenser. The assay plates were incubated at 37 C and 5% CO2 for 5hr, and then 23nL of compounds dissolved in DMSO and positive control were transferred using a Pintool station (Wako, San Diego, CA). The assay plates were incubated at 37C and 5% CO2 for 24hr. For cytotoxicity read, after 23hr incubation at 37C, 1uL CellTiter-Fluor reagent (Promega Corporation, Madison, WI) was added to each well of the assay plates using Flying Reagent Dispenser (FRD, Aurora Discovery, San Diego, CA). After 1hr incubation at 37C and 5% CO2, the fluorescence signal was quantified using a ViewLux plate reader (PerkinElmer, Shelton, CT).
# % is set by controls: 0 for no effect and ±100 for the full control effect; potency is the fitted concentration of half-maximal effect.
SMILES,"activity change, negative = cytotoxicity",Potency
CCO[Si](CCCCl)(OCC)OCC,3.51% (inactive),–
CC(C)(C)OCC1CO1 (stereo not given),-2.17% (inactive),–
O=[N+]([O-])c1cccc(S(=O)(=O)O)c1,9.03% (inactive),–
CCOc1ccc(N=Nc2ccc(/C=C/c3ccc(N=Nc4ccc(OCC)cc4)cc3S(=O)(=O)O)c(S(=O)(=O)O)c2)cc1,–,47.8 µM (active)
CCCC(=O)Nc1ccc(O)c(C(C)=O)c1,-2.36% [at 42.5 µM] (inactive),–
COc1ccc(C(=O)N2CCN(CC(=O)N3CCOCC3)CC2)cc1,6.07% [at 42.5 µM] (inactive),–
C[C@@H]1C[C@H]2[C@@H]3CCC4=CC(=O)C=C[C@]4(C)[C@@]3(F)[C@@H](O)C[C@]2(C)[C@@]1(O)C(=O)COC(=O)c1ccncc1,7.38% [at 42.5 µM] (inactive),–
C[C@H]1C[C@H]2[C@@H]3CCC4=CC(=O)C=C[C@]4(C)[C@@]3(Cl)[C@@H](O)C[C@]2(C)[C@@]1(O)C(=O)CO,12.6% [at 42.5 µM] (inactive),–
CCn1cc(C(=O)O)c(=O)c2cnc(N3CCNCC3)nc21,-0.153% [at 42.5 µM] (inactive),–
CCCCO,6.22% (inactive),–
CCOC(=O)c1cccnc1,13.1% [at 42.5 µM] (inactive),–
CCOCC(O)COc1ccc(NC(=O)CC[S+](C)C)cc1 (stereo not given),19.5% [at 42.5 µM] (inactive),–
O=C(CS)Nc1ccccc1,11.4% [at 42.5 µM] (inactive),–
c1ccc(CNCCNCc2ccccc2)cc1,-12.2% [at 42.5 µM] (inactive),–
CC(C)=CCC/C(C)=C/CC/C(C)=C/CO,-1.65% (inactive),–
NCCCN1CCOCC1,13.1% (inactive),–
CCCCC(=O)OCC(=O)[C@H]1[C@H](C)C[C@H]2[C@@H]3C[C@H](F)C4=CC(=O)C=C[C@]4(C)[C@@]3(F)[C@@H](O)C[C@@]21C,10% [at 42.5 µM] (inactive),–
Nc1cccc(S(=O)(=O)c2cccc(N)c2)c1,-3.9% (inactive),–
CCOC(=O)C1=C[C@]2(CC)CCCN3CCc4c(n1c1ccccc41)[C@@H]32,–,26.6 µM (active)
CCCCCCCCCCCCCCCCOS(=O)(=O)O,-1.8% [at 42.5 µM] (inactive),–

SMILES,"activity change, negative = cytotoxicity",Potency
C=C(C)C(=O)OCCOCC,0.391% (inactive),–
O=C(c1ccc(F)cc1)C1CCN(CCn2c(=S)[nH]c3ccccc3c2=O)CC1,-3.67% [at 42.5 µM] (inactive),–
CCCCCCCCCCO[C@@H]1O[C@H](CO)[C@@H](O)[C@H](O)[C@H]1O,-10.7% (inactive),–
CCCCOC(=O)CCCCCCCC(=O)OCCCC,5.5% (inactive),–
COc1cc(Cl)ccc1Oc1ccc(Cl)cc1Cl,-12.9% (inactive),–
CC(=O)OC[C@H]1O[C@@H](n2ncc(=O)[nH]c2=O)[C@H](OC(C)=O)[C@@H]1OC(C)=O,-6.15% [at 42.5 µM] (inactive),–
C=CC(=O)OCCOCCOC(=O)C=C,–,54.7 µM (active)
O=S(=O)(Oc1ccc(Cl)cc1)c1ccccc1,-1.35% (inactive),–
Cc1ccc(N=Nc2c(O)c(C(=O)O)cc3ccccc23)c(S(=O)(=O)O)c1,–,23.6 µM (active)
Cc1ccc(C(=O)Oc2ccc(C(O)CNC(C)(C)C)cc2OC(=O)c2ccc(C)cc2)cc1 (stereo not given),-10.1% [at 42.5 µM] (inactive),–
Nc1c(CC(=O)O)cccc1C(=O)c1ccc(Br)cc1,-4.39% [at 42.5 µM] (inactive),–
OCc1cc(C(O)CNCCCCCCOCCCCc2ccccc2)ccc1O (stereo not given),–,21.1 µM (active)
CCN(CC)CCNC(=O)c1cc(Br)c(N)cc1OC,-24.1% [at 42.5 µM] (inactive),–
CC(=O)c1cccc([N+](=O)[O-])c1,2.03% (inactive),–
C=C(C)C(=O)OCCO,10.6% (inactive),–
Cc1cc(N)c2cc(NC(=O)Nc3ccc4nc(C)cc(N)c4c3)ccc2n1,-10.1% [at 42.5 µM] (inactive),–
Nc1ccc(N)c2c1C(=O)c1ccccc1C2=O,–,9.69 µM (active)
O=C(O)C1(C(=O)O)CCC1.[NH2-].[NH2-].[Pt+2],15.6% [at 42.5 µM] (inactive),–
COc1ccc(C)cc1[N+](=O)[O-],-0.418% (inactive),–
CC1(c2ccccc2)OC(C(=O)O)=CC1=O (stereo not given),16.1% [at 42.5 µM] (inactive),–
